# Screening data from PubChem BioAssay.
# IL-1B inflam inh: qHTS for Inhibitors of Inflammasome Signaling: IL-1-beta AlphaLISA Primary Screen; THP-1 LPS/ATP IL-1B secretion, AlphaLISA, 16 h; hits give low values; activity change, % at 57.5 µM; hit rate 4.7% among 360,000; AID 743279, 2014; in the data active = activity change below about -50%; inconclusive = mostly about -30% to -49%
#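 THP-1 cells pretreated 1 hr with compounds (up to 57.5 uM final), then stimulated with LPS (250 ng/mL final) plus ATP (1.25 mM final); secreted IL-1B measured by AlphaLISA after 16 hr, decreased signal indicating inhibition.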
# ALOX12 inh: Primary qHTS assay for inhibitors of human arachidonate 12S-lipoxygenase (ALOX12): Round 2; Polyunsaturated fatty acid lipoxygenase ALOX12 (Homo sapiens), P18054; purified 12hLO, xylenol orange hydroperoxide absorbance; Potency, µM (series often up to 108 µM), inactives show at the highest dose activity change, negative = inhibition, most hits filed as inhibitors; hit rate 1.1% among 580,000; AID 1671190, 2021; also: potency is read from the fitted curve at half-maximal effect
# Target sequence (P18054 whole entry, looked up): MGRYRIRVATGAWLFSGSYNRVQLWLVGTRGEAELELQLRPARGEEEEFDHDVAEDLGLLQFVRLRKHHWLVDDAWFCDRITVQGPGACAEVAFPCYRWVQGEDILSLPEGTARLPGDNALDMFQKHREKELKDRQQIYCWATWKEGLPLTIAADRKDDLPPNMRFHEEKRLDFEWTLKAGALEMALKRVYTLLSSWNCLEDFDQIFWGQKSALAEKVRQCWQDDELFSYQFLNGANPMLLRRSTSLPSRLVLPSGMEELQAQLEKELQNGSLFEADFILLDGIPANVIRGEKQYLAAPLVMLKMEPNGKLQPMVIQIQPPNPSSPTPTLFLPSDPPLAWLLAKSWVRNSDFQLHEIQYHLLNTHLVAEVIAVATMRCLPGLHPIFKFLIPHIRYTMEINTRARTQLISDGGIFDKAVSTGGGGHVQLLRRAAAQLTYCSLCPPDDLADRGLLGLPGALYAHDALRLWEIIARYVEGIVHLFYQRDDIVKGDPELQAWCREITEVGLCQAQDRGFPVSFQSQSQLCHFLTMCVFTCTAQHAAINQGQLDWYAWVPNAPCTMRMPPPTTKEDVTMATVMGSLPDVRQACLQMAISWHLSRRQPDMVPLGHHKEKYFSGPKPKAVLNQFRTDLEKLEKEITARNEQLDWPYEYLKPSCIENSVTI
#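 Purified human 12hLO at 150 nM in 25 mM Hepes, 0.01% Triton X-100, pH 7.0, preincubated 15 min at room temperature with compound. Reaction started with 40 uM arachidonic acid, 30 min at room temperature. Hydroperoxide measured by Fe-xylenol orange, 573/405 nm absorbance ratio.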
# HT1080 IDH1KD tx: qHTS for induction of synthetic lethality in tumor cells producing 2HG: qHTS for the HT-1080-IDH1KD cell line; HT-1080 IDH1 knockdown viability, ATP luminescence, 48 h; hit rate 2% among 360,000; Potency, µM (doses to about 46.1 µM), for the others: at the top dose activity, negative = toxicity, actives largely listed as cytotoxic;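 also: potency is read from the fitted curve at half-maximal effect; 0% = DMSO wells and -100% = cell-free medium wells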
#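 Assay cells: HT-1080 with IDH1 knockdown, 750 per well, RPMI/5% FBS. Exposure: 48 h at 37 °C following 2 h pre-incubation. Read: CellTiter-Glo luminescence; fitted concentration-response, curve class assigned.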
# TDP1 cell CPT: qHTS for Inhibitors of human tyrosyl-DNA phosphodiesterase 1 (TDP1): qHTS in cells in presence of CPT | Potency, µM (doses to about 46.2 µM), without a hit: top-dose activity change, negative = growth inhibition, most hits filed as inhibitors | hit rate 12% among 420,000 | chicken DT40 Tdp1-/-;hTDP1 cells + 20 nM CPT, ATP luminescence, 48 h; also: potency is read from the fitted curve at half-maximal effect; nearly all actives have a fitted effect of over 55% in size
#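 Chicken DT40 Tdp1-/- cells complemented with human TDP1, 400 cells/well, exposed to compounds plus 20 nM camptothecin for at least 48 h at 37 C; viability read as ATP content by CellTiter-Glo luminescence.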
# HT1080NT lethal: qHTS for induction of synthetic lethality in tumor cells producing 2HG: qHTS for the HT-1080-NT fibrosarcoma cell line; HT-1080-NT fibrosarcoma viability, CellTiter-Glo ATP luminescence, 48 h; AID 686970, 2013; hit rate 1.6% among 360,000; Potency, µM (titrated, usually from 46.1 µM), without a hit: at the highest dose activity, negative = less viability, most hits filed as cytotoxic;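 also: NT is the 2HG producing partner of a matched IDH1 knockdown line; potency is read from the fitted curve at half-maximal effect; 0% = DMSO-treated cells and -100% = media-only wells without cells; nearly all actives have a fitted effect of over 55% in size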
#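 HT-1080-NT fibrosarcoma cells (2HG-overproducing), 750 cells/well in RPMI with 5% FBS, dosed after 2 h and incubated 48 h at 37C. CellTiter-Glo luminescence normalized to DMSO and no-cell wells; concentration-response curves fitted and classed.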
# TDP1 cell noCPT: qHTS for Inhibitors of human tyrosyl-DNA phosphodiesterase 1 (TDP1): qHTS in cells in absence of CPT; DT40 Tdp1-/- hTDP1 cells, no CPT, ATP luminescence, 48 h; Potency, µM (highest dose often 46.2 µM), for inactives: at the highest dose activity change, negative = growth inhibition, most hits filed as inhibitors; hit rate 15% among 420,000; AID 686978, 2013; also: potency is read from the fitted curve at half-maximal effect; nearly all actives have a fitted effect of over 55% in size
#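 Stably hTDP1-transfected Tdp1-null chicken DT40 cells were treated with library compounds minus camptothecin and grown for at least 48 hr at 37 °C, after which cellular ATP was quantified by luminescence.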
# * marks the source's active call; other numbers are inactive results; i = inactive; u = inconclusive; x = not tested or not shown; ! = repeats disagree; [ ] = dose if it differs, or a comment. The entries come from a sample that favours hits as a whole. Unless noted, calls follow the shape of the dose curve; as a rule, active = well fitted curve in the direction sought with a large enough effect; inconclusive = small, poorly fitted or top-dose-only effect, or another doubt; inactive = no such curve, though single readings can be large; an effect the other way counts as inactive or inconclusive. Unless noted, % is scaled to controls: 0 for no effect and ±100 for the full control effect.
SMILES,IL-1B inflam inh,ALOX12 inh,HT1080 IDH1KD tx,TDP1 cell CPT,HT1080NT lethal,TDP1 cell noCPT
Cn1c(C(=O)NCCN2CCN(Cc3ccccc3)CC2)cc2c(=O)n(C)c3ccccc3c21,19.4,332.4%,-1.4%,23.1µM*,-2.2%,23.1µM*
CS(=O)(=O)N1CCC(C(=O)Nc2ccc(F)c(Cl)c2)CC1,-14.5,0.0%,-0.9%,12.5%,18.7%,u
O=C(OCC(=O)N1c2ccccc2Sc2ccccc21)c1ccc2c(c1)OCCO2,x,8.5%,x,x,x,x
O=C1N/C(=C/c2ccsc2)C(=O)N1c1ccccc1,-53.5*,5.5%,11.7%,-0.7%,24.7%,13.1%
CC(=O)NC1(C)CCCN(Cc2cccc(Nc3cccc(C#N)c3)c2)C1 (stereo unspecified),x,8.7%[176 µM],x,x,x,x
O=Cc1c(Cl)[nH]c2ccccc12,x,30.4%,x,x,x,x
O=C(NC(=S)NCCN1CCOCC1)c1ccc(F)cc1,i,5.4%,-0.7%,-13.2%,2.5%,-19.3%
Cc1nc2cc(NC(=O)c3cccc(S(=O)(=O)Nc4cccc(Cl)c4)c3)ccc2o1,x,-21.7%,x,x,x,x
CC(C)(C)C1CCC(C(=O)OCC(=O)c2ccc(Cl)c(Cl)c2)CC1 (stereo unspecified),x,19.8%,x,x,x,x
C=C(c1ccccc1C)[n+]1ccccc1,39.4,12.2%,5.9%,-23.9%,-1.9%,u
CC(On1nnc2ccc(Cl)cc21)C(=O)Nc1cc(Cl)cc(Cl)c1 (stereo unspecified),x,3.9%,x,x,x,x
CC(=O)Nc1ccc(Nc2nc(-c3c(C)nc4ccccn34)cs2)cc1,u,u,2.91µM*,1.03µM*,u,0.82µM*
CC(/C=C/c1ccc2c(c1)OCO2)=N/NC(=O)c1ccncc1,-10.3,6.4%,-0.1%,-5.9%,1.0%,-23.5%
COCCCn1c(SCc2cccc(C(F)(F)F)c2)nc2cc(OC)c(OC)cc2c1=N,-10.2,u,7.8%,u,2.6%,-22.0%
Cc1cccc(-n2cnc3cc(C(=O)NCc4ccc(F)cc4)ccc32)c1,x,-7.2%,x,x,x,x
COCC(C)n1c(C)cc(C(=O)COc2ccc(S(=O)(=O)N3CCOCC3)cc2Cl)c1C (stereo unspecified),-2.9,u,-6.4%,20.6µM*,-10.9%,u
CCOC(=O)[C@]12CCCC=C1N(Cc1ccc3c(c1)OCO3)C(=O)[C@H](CC(=O)NCCc1ccccc1OC)C2,u,15.8%,-28.1%,u,u,16.4µM*
Cn1c(=O)c2cc(NC(=S)NC3CCCCC3)ccc2n1Cc1ccc(F)cc1,-3.4,u,3.7%,-13.5%,-16.2%,u
CC(C)Nc1ncnc(N)c1[N+](=O)[O-],x,-3.2%,x,x,x,x
Cc1ccc(S(=O)(=O)N2CCN(Cc3cccc4cccnc34)CC2)c(C)c1,x,-4.4%,x,x,x,x
O=C(Cc1ccccc1Cl)NCc1cccnc1,13.2,0.0%,0.0%,5.6%,1.4%,11.2%
COc1ccccc1C1CC(=O)Nc2c1sc(C(=O)O)c2-c1ccc(F)cc1 (stereo unspecified),x,-28.8%,x,x,x,x
O=C(CSc1oc(-c2cccs2)nc1S(=O)(=O)c1ccc(F)cc1)NCC1CCCO1 (stereo unspecified),-13.7,u,1.3%,u,-5.7%,u
O=C(Nc1ccc2ccccc2n1)c1ccc(S(=O)(=O)N2CCCC2)cc1,x,-22.0%,x,x,x,x
C=CCn1c(C)cc(C(=O)COc2nncc3ccccc23)c1C,-4.4,0.0%,-1.9%,8.2µM*,-6.0%,7.31µM*
SMILES,IL-1B inflam inh,ALOX12 inh,HT1080 IDH1KD tx,TDP1 cell CPT,HT1080NT lethal,TDP1 cell noCPT
CC(C)CC1=NN(C(=O)c2ccncc2)C(O)(C(F)(F)F)C1 (stereo unspecified),-10.7,32.3%,-2.4%,2.91µM*,-14.1%,3.26µM*
C/C(=N\Nc1ccc(C)c(Cl)c1)c1cccnc1,1.1,4.47µM*,-0.3%,-1.6%,2.1%,-1.2%
COC(=O)C1=C(O)/C(=C\c2cc(C)n(-c3ccccc3F)c2C)N=C1C,29.4,u,11.1%,-18.7%,1.2%,-22.6%
Cn1c(-c2ccccc2)c(Sc2ccccc2)c2cc(-c3ccc4cc[nH]c4c3)ccc21,35.3,15.3%,3.6%,u,13.8%,23.1µM*
CCOC(=O)C1=C(c2ccccc2)OC(N)=C(C#N)C1c1cccs1 (stereo unspecified),-9.3,u,u,-26.4%,-1.9%,-12.6%
Cc1ccc(NC(=O)CN2C(=O)COc3ccc(S(=O)(=O)N4CCCCC4)cc32)cc1Cl,x,-22.7%,x,u,x,u
CC1(C(=O)NCCc2ccccc2)Cc2c(-c3ccccc3)ccnc2O1 (stereo unspecified),-59.1*,12.0%,u,20.6µM*,-19.3%,u
CCOC(=O)c1c(NC(=O)CN2C(=O)NC(C)(c3ccc(Cl)cc3)C2=O)sc(C(=O)NC)c1C (stereo unspecified),-9.4,-19.7%,-24.8%,23.1µM*,-25.9%,11.6µM*
Oc1ccc(Cl)cc1CNCC1CCCCC1,-63.8*,u,-1.7%,14.6µM*,-4.0%,u
CNC(=O)COc1ccc2oc3c(c2c1)CCCC3,8.0,-1.6%,9.9%,7.6%,25.2%,-7.1%
CN(C)C(CNC(=O)c1cccc(S(=O)(=O)N2CC3(C)CC2CC(C)(C)C3)c1)c1ccco1 (stereo unspecified),-6.1,-8.3%,2.6%,u,-1.2%,16.4µM*
CC1(C(=O)Nc2ccc3c(c2)OCO3)Cc2c(-c3cccc(C(F)(F)F)c3)ccnc2O1 (stereo unspecified),41.7,-17.9%,11.6µM*,4.11µM*,u,3.66µM*
COC[C@H]1CCCN1[C@@H]1[C@H](O)[C@H](CO)O[C@@H]1CNCc1ccc(F)cc1,x,3.6%[176 µM],x,x,x,x
O=[N+]([O-])c1ccc(NC(=S)Nc2ccc3c(c2)CCC3)cc1,x,39.8µM*,x,x,x,x
C(=N\Nc1ccccn1)/c1ccc2c(c1)OCCO2,-69.2*,3.3%,-12.3%,-4.3%,-12.8%,u
OCCNCCCCOc1ccc(F)cc1,-3.4,5.1%,6.1%,-27.4%,-1.7%,-2.7%
COc1ccc(Cl)cc1NC(=O)COC(=O)c1cc(C)oc1C,-28.3,182.5%,5.1%,u,-2.2%,3.26µM*
COc1ccc2c(c1)c(C(=O)CNc1nc(C)cs1)c(C)n2C,u,8.91µM*,1.8%[9.24 µM],u,-25.8%,20.6µM*
CCCNC(=O)/C(C)=C/c1ccccc1,x,-8.6%,x,x,x,x
COc1ccc(NC(=O)C2Cc3c(-c4ccc5c(c4)OCO5)ccnc3O2)cc1OC (stereo unspecified),-7.4,-6.3%,16.4µM*,9.2µM*,u,8.2µM*
O=C(COc1ccccc1)N[C@H]1CO[C@H]2[C@@H]1OC[C@H]2OC(=O)Nc1ccccc1,x,-3.3%[176 µM],x,x,x,x
COc1ccc(-n2c(CN3CCN(Cc4ccccc4)CC3)nc3ccc([N+](=O)[O-])cc3c2=O)c(OC)c1,62.0,4.0%,-2.4%,u,-11.3%,-6.5%
